Test [1] is described as follows: yeast TOR pathway RPL19A-GFP modulators, primary screen, cell-based, S. cerevisiae, multiplex flow cytometry (AID 1862; in the data active = percent of DMSO control GFP below about 86%;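 also: lower values mimic rapamycin by blocking the RPL19A rise seen in DMSO cells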). The note with it: S. cerevisiae RPL19A-GFP strain, flow cytometry fluorescence, 3 h; at 10 µM; stronger effect = lower value.
Test [2] is described as follows: modulators of MEP2-GFP levels in yeast, primary screen, S. cerevisiae, multiplex flow cytometry (AID 1867;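 active = GFP response, as percent of the DMSO control, above the screen-wide mean plus 3 SD, about 139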;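 also: median GFP channel fluorescence of barcode-gated MEP2-GFP cells measured by flow cytometry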). The following applies: S. cerevisiae MEP2-GFP strain, 3 h, at 10 µM, stronger effect = higher value, 100% means same as DMSO wells.
The nature of test [3]: modulators of CIT2-GFP expression in yeast, primary screen, S. cerevisiae, GFP fusion, multiplex flow cytometry (AID 1870;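 active = percent response above a set limit, the screen-wide mean plus 3 SD, cut at about 130% in these data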;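 also: barcoded CIT2-GFP strain pooled with four other GFP strains with rapamycin as positive control; median GFP fluorescence per well over plate mean of DMSO wells so 100% = DMSO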). The following applies: 3 h, at 10 µM, stronger effect = higher value.
A short description of test [4]: modulators of LAP4-GFP expression in yeast, primary screen, S. cerevisiae, multiplex flow cytometry (AID 1873;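 active = GFP signal, as percent of the solvent control, above the screen mean plus 3 SD, about 149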). The note with it: 3 h, at 10 µM, stronger effect = higher value.
A short description of test [5]: modulators of AGP1-GFP expression in yeast TOR pathway, primary screen, cell-based, multiplex flow cytometry, S. cerevisiae (AID 1887;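 active = GFP signal above the screen-wide mean plus 3 SD, that is over about 124.5% of the solvent control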;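 also: AGP1-GFP fusion strain of S. cerevisiae within a five-strain barcoded multiplex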). The following applies: 3 h, at 10 µM, stronger effect = higher value.
The nature of test [6]: RPL19A-GFP modulators, yeast TOR pathway, confirmation, cell-based, S. cerevisiae, flow cytometry, cherry picks, mother/daughter gates (AID 2270;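 active = GFP response below 50% of the DMSO control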). The following applies: S. cerevisiae RPL19A-GFP strain, 3 h, at 10 µM, stronger effect = lower value, 100 = same GFP as DMSO wells.
Test [7] is described as follows: LAP4-GFP expression modulators in yeast, confirmation, cell-based, cherry picks, flow cytometry, mother/daughter gates (AID 2271;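 active = GFP response above 150% of the DMSO control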;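 also: ratio of sample to DMSO plate mean so 100% equals DMSO level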). The note with it: S. cerevisiae LAP4-GFP strain, 3 h, at 10 µM, stronger effect = higher value, 100 means same as DMSO control.
Test [8] is described as follows: modulators of MEP2-GFP levels in yeast, confirmation, S. cerevisiae, flow cytometry GFP, cherry picks (AID 2272;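 active = GFP response above 150% of the DMSO control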;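 also: ratio of well signal to plate DMSO mean so 100% equals DMSO level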). The note with it: S. cerevisiae MEP2-GFP strain, 3 h, at 10 µM, stronger effect = higher value.
Test [9] in a line: modulators of CIT2-GFP expression in yeast, confirmation, S. cerevisiae, GFP fusion, cherry picks, mother/daughter gates (AID 2274;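 active = GFP response above 150% of the DMSO level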). The following applies: S. cerevisiae CIT2-GFP strain, flow cytometry, 3 h, at 10 µM, stronger effect = higher value.
A short description of test [10]: inhibitors of CD8+ T cell-vesicle binding, pilot screen, LFA-1/ICAM-1 modulator project, MLPCN validation set, flow cytometry (AID 2523;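 active = response below a set limit, under 55% cells CD8-positive and vesicle-bound, and CD8 cells' 90th-percentile brightness under 279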;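 as to vesicle binding response: mean PE anti-B7-1 fluorescence of CD8+ cells relative to row control; 100% = QL9-loaded vesicles with DMSO vehicle in the same plate row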). The note with it: 2C mouse CD8+ T cells, at 7 µM, stronger effect = lower value; double positive events: measured here: CD8+/vesicle+ event percentage.
The target of test [11] is Integrin beta-1 (Homo sapiens) + Integrin alpha-4 (Homo sapiens) (UniProt P13612+P05556). Briefly: inhibition of HUTS-21 binding to VLA-4, pilot screen, VLA-4 allosteric modulator project, U937 cells, HUTS-21 mAb, flow cytometry, validation set (AID 2674;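 active = inhibition above 50%, about 3 SD of the validation set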;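 also: antibody binding induced by the VLA-4 ligand LDV present at three times its Kd; 0% = LDV ligand with antibody and no compound and 100% = antibody without LDV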). The note with it: HUTS-21 LIBS mAb binding, at 6.7 µM, stronger effect = higher value, binding induced by LDV ligand.
A short description of test [12]: superoxide lowering in aged yeast cells, pilot screen, validation compound set (AID 2706;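 active = superoxide response below 65% of plate, a cut near 3 SD across the whole screen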;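 also: yeast exposed to compound for one week at 30 degrees C before staining; 100% = mean of all compound wells on the same plate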). The following applies: S. cerevisiae aging, superoxide DHE fluorescence; at 10 µM; stronger effect = lower value.
Test [13] deals with Beta-adrenergic receptor kinase 1 (Homo sapiens) (UniProt P25098). Briefly: GRK2 binders displacing RNA aptamer, biochemical, validation, human GRK2, bead flow cytometry (AID 488806;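 active = aptamer binding inhibition above 30%, about 3 SD of noise from non-fluorescent compounds; inactive = inhibition at or below 30%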). The following applies: bead-bound GRK2, FAM-aptamer displacement, at 10 µM, stronger effect = higher value.
The target of test [14] is Beta-2 adrenergic receptor (Homo sapiens) (UniProt P07550). Kind of test: beta2AR agonists driving receptor internalization, pilot screen, cell-based, FAP fluorogen, flow cytometry, validation set (AID 504459).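 Also: agonist-driven loss of surface beta2AR via internalization measured by FAP dye flow cytometry.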 The following applies: Am2.2-beta2AR cells, FAP surface receptor flow cytometry; at 10 µM; stronger effect = higher value.
Test [15] has as its target AP-2 complex subunit beta (Homo sapiens) (UniProt P63010). Kind of test: inhibitors of arrestin peptide binding to AP2, pilot screen, biochemical, validation set, GST-AP2 beads, flow cytometry (AID 504541;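 active = inhibition above 54%, about 3 SD of non-fluorescent compounds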;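 also: AP2 carries R879A mutation and is captured from E. coli lysate; bead-bound FITC arrestin peptide fluorescence measuring arrestin peptide binding to AP2; 0% = DMSO wells and 100% = excess unlabeled arrestin peptide control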). The note with it: FITC arrestin peptide, at 10 µM, stronger effect = higher value, AP2 beta2 appendage fragment, R879A mutant.
The nature of test [16]: yeast V-ATPase proton transport modulators, S. cerevisiae, pHLuorin, HTS validation (AID 504600; in the data active = response above about 15%;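 also: plate controls were DMSO for no effect and reference compound for full effect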). The following applies: S. cerevisiae pHLuorin cytosolic pH, at 10 µM, stronger effect = higher value.
For test [17], the system named is anti-desmoglein-3 scFv antibody binding to human DSG3. Kind of test: inhibitors of anti-DSG3 scFv binding to DSG3, pilot screen, biochemical, validation compound set, bead-based, flow cytometry (AID 588368;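 active = binding below the plate cutoff, the plate median minus 3 SD, with a reading above zero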;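 also: signal is the median channel fluorescence of bead-bound GFP antibody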). The following applies: Protein G beads, DSG3-Fc, scFv-GFP binding, at 10 µM, stronger effect = lower value.
Test [18] can be described thus: inhibitors of fungal efflux pumps CDR1, CDR2, MDR1, pilot screen, validation compound set, multiplex, phenotypic (AID 588506;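 active = efflux inhibition above 0.42, the validation set average plus 4 SD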;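 also: Nile Red retained in cells so higher fluorescence means more efflux inhibition; 0 = negative control wells and 1 = enniatin B 25 µM full block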). The following applies: S. cerevisiae pump-expressing triplex, Nile Red efflux flow cytometry; at 10 µM; stronger effect = higher value; the pumps come from Candida albicans.
Test [19] addresses ATP-binding cassette sub-family B member 6 (Homo sapiens) (UniProt Q9NP58). Kind of test: ABCB6 transporter inhibitors, pilot screen, K562-ABCB6 cells, flow cytometry, validation set (AID 588550;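 active = inhibition above the screen-wide mean plus 3 SD, about 51%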;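 also: 0% = DMSO wells and 100% = benzethonium chloride 70 µM positive control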). The following applies: K562-ABCB6 porphyrin accumulation, 1 h, at 10 µM, stronger effect = higher value.
The nature of test [20]: promoters of myeloid differentiation in arrested cells, primary screen, cell-based, GFP/MAC1 double positive, flow cytometry, validation set (AID 588685;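 active = differentiation response of at least 50%, scaled between solvent and reference control, from cells with both markers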;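 also: compound exposure lasts four days before antibody staining and flow analysis; 0% = DMSO wells and 100% = 5 µM fulvestrant positive control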). The note with it: ER-HoxA9 marrow cells, stronger effect = higher value, normalized: vehicle 0, fulvestrant 100.
Setting [21] is: measured here: daughter cell gate.
Where [22] appears, read: measured here: mother cell gate.

Structures are written as SMILES. Results filed as inconclusive are left out. Active and inactive are the calls of the source.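 The calls were made as follows, unless noted: active = percent response above 42, roughly 3 SD of non-fluorescent test compounds; inactive = the rest.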

Integrin beta-1 (Homo sapiens) + Integrin alpha-4 (Homo sapiens), sequence (P05556 whole entry, looked up): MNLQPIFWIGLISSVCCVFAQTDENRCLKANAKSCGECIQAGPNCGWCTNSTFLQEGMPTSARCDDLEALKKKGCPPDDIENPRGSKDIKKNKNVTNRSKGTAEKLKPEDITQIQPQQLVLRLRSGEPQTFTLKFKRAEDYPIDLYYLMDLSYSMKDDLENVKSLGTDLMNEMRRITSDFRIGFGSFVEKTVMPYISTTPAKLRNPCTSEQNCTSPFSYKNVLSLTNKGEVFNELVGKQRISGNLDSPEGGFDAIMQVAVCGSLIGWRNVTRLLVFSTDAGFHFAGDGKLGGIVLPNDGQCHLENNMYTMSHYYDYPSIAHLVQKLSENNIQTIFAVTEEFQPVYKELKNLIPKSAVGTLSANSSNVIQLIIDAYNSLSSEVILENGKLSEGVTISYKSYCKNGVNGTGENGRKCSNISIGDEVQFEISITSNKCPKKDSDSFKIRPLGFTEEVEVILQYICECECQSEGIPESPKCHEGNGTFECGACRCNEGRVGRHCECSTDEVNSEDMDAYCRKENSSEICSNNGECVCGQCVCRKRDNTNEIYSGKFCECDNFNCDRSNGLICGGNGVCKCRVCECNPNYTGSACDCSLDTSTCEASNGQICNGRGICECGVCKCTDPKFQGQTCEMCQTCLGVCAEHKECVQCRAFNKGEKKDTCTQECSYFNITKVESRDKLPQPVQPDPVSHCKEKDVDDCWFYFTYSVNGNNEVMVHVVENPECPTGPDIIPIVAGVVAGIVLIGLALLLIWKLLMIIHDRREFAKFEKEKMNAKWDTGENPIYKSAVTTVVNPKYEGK
Integrin beta-1 (Homo sapiens) + Integrin alpha-4 (Homo sapiens), sequence (P13612 whole entry, looked up): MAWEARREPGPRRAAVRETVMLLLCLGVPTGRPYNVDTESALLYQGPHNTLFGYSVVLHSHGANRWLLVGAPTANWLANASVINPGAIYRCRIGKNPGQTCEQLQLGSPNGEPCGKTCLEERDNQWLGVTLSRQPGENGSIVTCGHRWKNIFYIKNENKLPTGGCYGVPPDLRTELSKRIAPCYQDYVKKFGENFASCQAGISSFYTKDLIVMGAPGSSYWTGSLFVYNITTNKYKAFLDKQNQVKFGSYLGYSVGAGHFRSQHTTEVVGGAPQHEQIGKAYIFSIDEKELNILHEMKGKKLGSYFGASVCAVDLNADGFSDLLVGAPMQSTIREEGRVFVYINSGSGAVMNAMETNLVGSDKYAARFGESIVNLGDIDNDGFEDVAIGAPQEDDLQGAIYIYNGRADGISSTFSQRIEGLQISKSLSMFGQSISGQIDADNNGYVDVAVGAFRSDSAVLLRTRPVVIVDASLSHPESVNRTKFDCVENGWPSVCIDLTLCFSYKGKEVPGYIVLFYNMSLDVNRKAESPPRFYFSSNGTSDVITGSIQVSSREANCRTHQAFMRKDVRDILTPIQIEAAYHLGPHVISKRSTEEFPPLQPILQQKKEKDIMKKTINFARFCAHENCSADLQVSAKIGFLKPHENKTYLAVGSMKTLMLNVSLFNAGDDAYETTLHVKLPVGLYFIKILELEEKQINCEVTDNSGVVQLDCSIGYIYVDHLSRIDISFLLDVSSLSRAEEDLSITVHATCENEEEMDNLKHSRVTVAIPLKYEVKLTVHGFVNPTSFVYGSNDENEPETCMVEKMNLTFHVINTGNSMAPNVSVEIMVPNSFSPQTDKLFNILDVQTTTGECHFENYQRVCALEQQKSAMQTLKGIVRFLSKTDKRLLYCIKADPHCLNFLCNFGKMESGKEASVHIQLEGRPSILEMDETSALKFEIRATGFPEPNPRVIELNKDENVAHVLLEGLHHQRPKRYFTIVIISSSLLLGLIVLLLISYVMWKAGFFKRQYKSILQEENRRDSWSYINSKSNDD
Beta-adrenergic receptor kinase 1 (Homo sapiens), sequence (P25098 whole entry, looked up): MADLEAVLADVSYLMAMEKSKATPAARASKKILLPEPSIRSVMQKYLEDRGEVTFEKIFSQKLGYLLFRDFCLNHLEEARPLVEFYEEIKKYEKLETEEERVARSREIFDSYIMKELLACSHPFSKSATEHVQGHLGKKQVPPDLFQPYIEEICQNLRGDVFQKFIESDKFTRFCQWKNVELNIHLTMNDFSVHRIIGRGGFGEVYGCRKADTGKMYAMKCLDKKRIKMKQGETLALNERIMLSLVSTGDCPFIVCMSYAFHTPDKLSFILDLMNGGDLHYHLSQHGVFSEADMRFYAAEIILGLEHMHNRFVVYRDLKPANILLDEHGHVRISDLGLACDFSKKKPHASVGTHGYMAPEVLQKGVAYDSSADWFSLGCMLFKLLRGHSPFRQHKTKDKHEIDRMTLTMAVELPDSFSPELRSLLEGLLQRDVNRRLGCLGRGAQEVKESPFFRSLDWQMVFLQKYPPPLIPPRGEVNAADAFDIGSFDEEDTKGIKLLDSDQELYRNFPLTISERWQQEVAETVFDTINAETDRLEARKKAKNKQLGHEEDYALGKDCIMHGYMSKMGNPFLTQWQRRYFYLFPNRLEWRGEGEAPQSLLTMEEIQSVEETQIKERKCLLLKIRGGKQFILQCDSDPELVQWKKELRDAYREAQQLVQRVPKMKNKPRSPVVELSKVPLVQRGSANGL
AP-2 complex subunit beta (Homo sapiens), sequence (P63010 whole entry, looked up, the tested form may be a part, one chain of several): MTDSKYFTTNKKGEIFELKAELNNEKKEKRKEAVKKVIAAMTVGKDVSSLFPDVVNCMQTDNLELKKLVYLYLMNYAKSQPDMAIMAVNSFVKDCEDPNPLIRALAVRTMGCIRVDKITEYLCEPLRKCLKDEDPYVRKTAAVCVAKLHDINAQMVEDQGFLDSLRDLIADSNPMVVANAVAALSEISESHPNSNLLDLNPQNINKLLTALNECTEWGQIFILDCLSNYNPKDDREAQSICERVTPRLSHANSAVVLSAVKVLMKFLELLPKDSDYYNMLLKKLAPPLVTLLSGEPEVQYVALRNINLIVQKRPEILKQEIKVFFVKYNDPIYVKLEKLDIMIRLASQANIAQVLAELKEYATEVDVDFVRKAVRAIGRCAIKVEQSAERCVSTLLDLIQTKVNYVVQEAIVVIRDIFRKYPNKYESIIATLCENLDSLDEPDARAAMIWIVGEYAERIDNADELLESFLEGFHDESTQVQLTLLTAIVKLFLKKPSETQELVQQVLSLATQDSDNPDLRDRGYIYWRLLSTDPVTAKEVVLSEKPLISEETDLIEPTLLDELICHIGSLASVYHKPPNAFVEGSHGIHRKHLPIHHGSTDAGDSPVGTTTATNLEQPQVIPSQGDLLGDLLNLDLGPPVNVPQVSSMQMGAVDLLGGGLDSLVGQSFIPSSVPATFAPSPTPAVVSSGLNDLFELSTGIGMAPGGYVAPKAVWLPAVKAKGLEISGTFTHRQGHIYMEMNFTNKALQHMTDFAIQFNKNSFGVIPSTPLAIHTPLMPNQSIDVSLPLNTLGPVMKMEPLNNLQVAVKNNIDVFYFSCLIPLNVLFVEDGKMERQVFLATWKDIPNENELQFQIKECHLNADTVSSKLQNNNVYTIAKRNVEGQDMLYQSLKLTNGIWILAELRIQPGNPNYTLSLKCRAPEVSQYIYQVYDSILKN
ATP-binding cassette sub-family B member 6 (Homo sapiens), sequence (Q9NP58 whole entry, looked up): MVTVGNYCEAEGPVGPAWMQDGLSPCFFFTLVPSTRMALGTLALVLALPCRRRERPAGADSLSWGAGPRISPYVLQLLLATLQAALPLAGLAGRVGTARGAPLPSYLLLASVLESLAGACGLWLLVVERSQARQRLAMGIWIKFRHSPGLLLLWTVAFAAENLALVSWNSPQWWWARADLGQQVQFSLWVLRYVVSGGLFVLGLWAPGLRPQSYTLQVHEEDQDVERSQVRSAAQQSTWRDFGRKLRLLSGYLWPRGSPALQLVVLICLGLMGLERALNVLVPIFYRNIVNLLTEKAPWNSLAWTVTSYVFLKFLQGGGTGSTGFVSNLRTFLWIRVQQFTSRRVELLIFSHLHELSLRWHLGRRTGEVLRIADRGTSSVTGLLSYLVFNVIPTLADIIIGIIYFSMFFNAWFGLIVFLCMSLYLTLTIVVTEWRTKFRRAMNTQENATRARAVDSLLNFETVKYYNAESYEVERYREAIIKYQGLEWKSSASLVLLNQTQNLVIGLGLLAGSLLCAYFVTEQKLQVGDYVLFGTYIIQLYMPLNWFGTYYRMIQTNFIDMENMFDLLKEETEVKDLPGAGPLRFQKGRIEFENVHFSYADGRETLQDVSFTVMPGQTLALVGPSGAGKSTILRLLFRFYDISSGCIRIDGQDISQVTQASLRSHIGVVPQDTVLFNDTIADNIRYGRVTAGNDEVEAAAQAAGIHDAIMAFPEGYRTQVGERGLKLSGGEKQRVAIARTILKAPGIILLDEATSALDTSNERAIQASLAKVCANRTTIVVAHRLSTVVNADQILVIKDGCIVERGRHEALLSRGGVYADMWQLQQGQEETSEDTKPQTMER
Beta-2 adrenergic receptor (Homo sapiens), sequence (P07550 whole entry, looked up): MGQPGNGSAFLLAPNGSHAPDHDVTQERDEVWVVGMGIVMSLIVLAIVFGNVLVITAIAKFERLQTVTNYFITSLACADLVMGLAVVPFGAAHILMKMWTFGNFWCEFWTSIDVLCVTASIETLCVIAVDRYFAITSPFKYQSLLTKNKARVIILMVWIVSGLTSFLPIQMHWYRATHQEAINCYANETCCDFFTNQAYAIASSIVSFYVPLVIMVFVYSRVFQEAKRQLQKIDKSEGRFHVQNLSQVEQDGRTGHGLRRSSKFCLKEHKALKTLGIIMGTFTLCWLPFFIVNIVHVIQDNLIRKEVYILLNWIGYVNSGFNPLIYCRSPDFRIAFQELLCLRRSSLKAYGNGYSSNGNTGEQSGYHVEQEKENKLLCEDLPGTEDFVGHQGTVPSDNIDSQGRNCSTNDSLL

Regarding `CCCCCCCC(=O)OCC(=O)[C@@]1(O)CC[C@H]2[C@@H]3CCC4=CC(=O)CC[C@]4(C)[C@H]3[C@@H](O)C[C@@]21C`, the percent of DMSO control GFP in [1] is 102% (inactive). Further, the GFP response vs DMSO in [2] is 107% (inactive); in test [4], 96.6% (inactive); in test [6] it was 96.5% (inactive); in test [6] (setting [21]) it was 95.9%; in [6] (setting [22]), 96.9%; in test [8], 103% (inactive). Further, the percent response of DMSO control in test [3] is 98.9% (inactive). In addition, the GFP response, % of DMSO in [5] was 98.3% (inactive); in test [9], 93.1% (inactive); in test [9] (setting [21]), 94%; in test [9] (setting [22]) it was 92.6%. The figures for the GFP response relative to DMSO in [7], in test [7] (measured here: daughter cell gate response) and in test [7] (measured here: mother cell gate response) were 94.1% (inactive), 92.9% and 96.4%, respectively. The compound also gave a double positive events in test [10] of 58.8%. In test [10], the vesicle binding response was 182% (inactive). Besides, the inhibition in test [11] was 11% (inactive); in [15], -9.35% (inactive); in test [19], 14% (inactive). Also, in test [12], the superoxide response (% of plate) was 108% (inactive). For the same compound, the aptamer binding inhibition in [13] is 4% (inactive). The response in [14] was 0.19% (inactive); in [16], 10.5% (inactive). The binding (% of control) in test [17] was 97.1% (inactive). In addition, the efflux inhibition (fraction of control) in test [18] is 0.74 (active). The differentiation response in [20] is 5.13% (inactive).
With `CCOC(=O)N1CCN(Cc2nc(Cc3cccc(F)c3)no2)CC1`, the percent of DMSO control GFP in [1] was 102% (inactive). For the same compound, the GFP response vs DMSO in test [2] was 105% (inactive); in test [4] it was 99.9% (inactive). In addition, in test [3], the percent response of DMSO control is 100% (inactive). Also, in [5], the GFP response, % of DMSO was 101% (inactive). Besides, the double positive events in test [10] was found to be 64.5%. Moreover, the vesicle binding response in test [10] was 171% (inactive). Moreover, the figures for the inhibition in [11], in test [15] and in [19] were -3.57% (inactive), -8.69% (inactive) and 13% (inactive), respectively. For the same compound, in [12], the superoxide response (% of plate) was 103% (inactive). Further, the aptamer binding inhibition in test [13] is 5% (inactive). For the same compound, the response in test [14] was 0.58% (inactive); in test [16], 2.06% (inactive). In test [17], the binding (% of control) was 94.8% (inactive). The efflux inhibition (fraction of control) in [18] is 0.02 (inactive). Further, the differentiation response in [20] is 4.15% (inactive).
For the compound `O=C1[C@@H]2CSCN2C(=O)CN1Cc1ccc(F)cc1`, the percent of DMSO control GFP in [1] is 107% (inactive). The GFP response vs DMSO in test [2] was 95.2% (inactive); in [4], 82% (inactive). The percent response of DMSO control in test [3] is 106% (inactive). In addition, the GFP response, % of DMSO in test [5] was 94.8% (inactive). Besides, the double positive events in test [10] stood at 61.3%. Further, the vesicle binding response in [10] was 235% (inactive). Also, the inhibition in [11] was -3.16% (inactive); in [15], -4.78% (inactive); in test [19], 6% (inactive). Besides, the superoxide response (% of plate) in [12] is 111% (inactive). Further, the aptamer binding inhibition in [13] is 2% (inactive). Besides, the response in [14] is 5.93% (inactive); in [16] it was -2.17% (inactive). In addition, in test [17], the binding (% of control) is 83.8% (inactive). For the same compound, in test [18], the efflux inhibition (fraction of control) was -0.21 (inactive). In addition, the differentiation response in [20] was -21.6% (inactive).
Regarding `NS(=O)(=O)c1cc(C2(O)NC(=O)c3ccccc32)ccc1Cl` (stereo not given), the percent of DMSO control GFP in test [1] is 101% (inactive). Besides, the GFP response vs DMSO in [2] is 117% (inactive); in test [4], 78.7% (inactive). Besides, the percent response of DMSO control in [3] was 115% (inactive). Also, in test [5], the GFP response, % of DMSO is 89.6% (inactive). In test [10], the double positive events came out at 58.2%. Also, the vesicle binding response in test [10] was 252% (inactive). In addition, the inhibition is -16.8% (inactive) in test [11], -17.4% (inactive) in test [15] and 9% (inactive) in [19]. The superoxide response (% of plate) in test [12] is 110% (inactive). For the same compound, the aptamer binding inhibition in test [13] was -6% (inactive). Also, the response in [14] was -3.96% (inactive); in test [16] it was 1.36% (inactive). Also, the binding (% of control) in test [17] is 105% (inactive). The efflux inhibition (fraction of control) in test [18] was -0.13 (inactive). In test [20], the differentiation response is 4.09% (inactive).
`C[N+](C)(C)CCCCCCCCCC[N+](C)(C)C`: the percent of DMSO control GFP in [1] was 94.4% (inactive). Moreover, the GFP response vs DMSO was 129% (inactive) in test [2] and 77% (inactive) in test [4]. Moreover, in test [3], the percent response of DMSO control was 103% (inactive). Moreover, the GFP response, % of DMSO in [5] is 87% (inactive). The same compound yielded a double positive events in test [10] of 70%. Also, the vesicle binding response in test [10] is 208% (inactive). The inhibition is 3.55% (inactive) in [11], -6.99% (inactive) in [15] and 12% (inactive) in test [19]. Also, the superoxide response (% of plate) in test [12] is 100% (inactive). Also, the aptamer binding inhibition in [13] was 5% (inactive). For the same compound, the results for the response in [14] and in test [16] were -10.3% (inactive) and 0.2% (inactive), respectively. For the same compound, the binding (% of control) in [17] was 101% (inactive). In test [18], the efflux inhibition (fraction of control) is -0.56 (inactive). Further, the differentiation response in test [20] was 1.64% (inactive).

(Values after PubChem BioAssay.)
